According to PubChem BioAssay (NCI):
Compounds without any hit were thinned out: in the full panel of roughly 83,000, 20% have a hit.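 Percent growth is the endpoint: 0 to 100 indicates growth inhibition (40 means 60% inhibition), 0 means no net growth, and negative values indicate cell death.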 Calls of active or inactive are those of the source. Rule for the calls: active = growth percent below 10; inactive = the rest.

Columns and labels:
Experiment in all cases: NCI-60 one-dose screen, 48 h (100 = growth as untreated, 0 = no growth, -100 = all killed)
NCI-H23 lung = details: 10 µM unless noted
NCI-H226 lung = details: 10 µM unless noted
NCI-H322M lung = details: 10 µM unless noted
HOP-62 NSCLC = details: 10 µM unless noted
NCI-H460 lung = details: 10 µM unless noted
HOP-92 NSCLC = details: 10 µM
NCI-H522 lung = details: 10 µM unless noted
A549/ATCC NSCLC = details: 10 µM unless noted
786-0 renal = details: 10 µM unless noted
COLO 205 colon = details: 10 µM unless noted
DU-145 prostate = details: 10 µM unless noted
K-562 leukemia = details: 10 µM unless noted
MALME-3M melanoma = details: 10 µM unless noted
MDA-MB-231 breast = details: 10 µM unless noted
SF-268 CNS = details: 10 µM unless noted
SF-295 CNS = details: 10 µM unless noted
SF-539 CNS = details: 10 µM unless noted
UACC-257 melanoma = details: 10 µM unless noted

Measured: growth

N#Cc1cccc(CN2CCC3=C(C2)C(=O)N(Cc2ccc(Cl)cc2)C2=NCCN23)c1
inactive: NCI-H23 lung 30.8% | NCI-H226 lung 35% | NCI-H322M lung 50.8% | HOP-62 NSCLC 31.8% | NCI-H460 lung 15% | HOP-92 NSCLC 29% | NCI-H522 lung 23.1% | A549/ATCC NSCLC 27.2% | 786-0 renal 44.7% | DU-145 prostate 28.5% | K-562 leukemia 23.3% | MALME-3M melanoma 50.4% | MDA-MB-231 breast 31.7% | SF-268 CNS 36% | SF-539 CNS 41.7% | UACC-257 melanoma 10.7%
active: COLO 205 colon -41% | SF-295 CNS 8.53%

C=CCN(C)S(=O)(=O)/N=C1\NC(=O)NC1=C(Cl)Cl
inactive: NCI-H23 lung 37.5% | NCI-H226 lung 89% | NCI-H322M lung 95% | HOP-62 NSCLC 76.5% | NCI-H460 lung 45.6% | A549/ATCC NSCLC 103% | 786-0 renal 32.2% | DU-145 prostate 72.8% | SF-268 CNS 32.2% | SF-295 CNS 102% | UACC-257 melanoma 57.4%
active: HOP-92 NSCLC -23.4% | NCI-H522 lung -57% | COLO 205 colon -40.8% | K-562 leukemia -3.52% | MALME-3M melanoma -69.4% | MDA-MB-231 breast -25.5% | SF-539 CNS -23.6%

C=CCn1c(SCC(=O)Nc2ccc(C(=O)/C=C/c3ccc(C)cc3)cc2)nnc1-c1c[nH]c2ccccc12
inactive: NCI-H23 lung 97.7% | NCI-H226 lung 78.1% | NCI-H322M lung 97.1% | HOP-62 NSCLC 94.4% | NCI-H460 lung 102% | HOP-92 NSCLC 86.3% | NCI-H522 lung 81.3% | A549/ATCC NSCLC 75.9% | 786-0 renal 103% | COLO 205 colon 112% | DU-145 prostate 98.4% | K-562 leukemia 61.1% | MALME-3M melanoma 95% | MDA-MB-231 breast 89% | SF-268 CNS 79.4% | SF-295 CNS 66.9% | SF-539 CNS 90.9% | UACC-257 melanoma 112%

Cc1c(Cl)cccc1S(=O)(=O)Nc1ccc2c(c1)C(=O)N(C1CCC(=O)NC1=O)C2=O (configuration not stated)
inactive: NCI-H23 lung 102% | NCI-H226 lung 66.6% | NCI-H322M lung 88.8% | HOP-62 NSCLC 73.5% | NCI-H460 lung 111% | HOP-92 NSCLC 49% | NCI-H522 lung 94.2% | A549/ATCC NSCLC 104% | 786-0 renal 78.9% | COLO 205 colon 62.3% | DU-145 prostate 108% | K-562 leukemia 101% | MALME-3M melanoma 55% | MDA-MB-231 breast 46.8% | SF-268 CNS 82.1% | SF-295 CNS 91.7% | SF-539 CNS 102% | UACC-257 melanoma 113%

CC(c1ccccc1)N1CSc2nc3ncncc3n2C1 (configuration not stated)
inactive: NCI-H23 lung 24.1% | NCI-H226 lung 48.8% | NCI-H322M lung 40.9% | HOP-62 NSCLC 26.9% | NCI-H460 lung 51.2% | HOP-92 NSCLC 65.5% | NCI-H522 lung 38.2% | A549/ATCC NSCLC 72% | 786-0 renal 29.6% | COLO 205 colon 32.8% | DU-145 prostate 33.3% | K-562 leukemia 20.9% | MALME-3M melanoma 38.2% | MDA-MB-231 breast 32.7% | SF-268 CNS 28.4% | SF-295 CNS 21.6% | SF-539 CNS 23.5% | UACC-257 melanoma 44.5%

Nc1ncc(-c2ccc3ncnc(N4CCc5cc(F)c(F)cc54)c3c2)cn1
inactive: NCI-H23 lung 38.3% | NCI-H226 lung 29.1% | NCI-H322M lung 33.1% | HOP-62 NSCLC 13.4% | NCI-H460 lung 18.9% | NCI-H522 lung 34% | A549/ATCC NSCLC 15.6% | 786-0 renal 14.2% | COLO 205 colon 43.6% | DU-145 prostate 26% | K-562 leukemia 48.7% | MALME-3M melanoma 17.4% | MDA-MB-231 breast 26.9% | SF-268 CNS 29.5% | SF-295 CNS 20.7% | SF-539 CNS 18.9% | UACC-257 melanoma 45%
active: HOP-92 NSCLC -7.6%

COC(=O)C1(C)CCC[C@]2(C)[C@H]3C[C@H]4C(C(C)C)=C[C@]3(CC[C@@H]12)[C@H]1[C@@H]4[C@@H](OC(=O)c2ccco2)CC[C@@H]1OC(=O)c1ccco1 (some centres not stated)
inactive: NCI-H23 lung 104% | NCI-H226 lung 103% | NCI-H322M lung 106% | HOP-62 NSCLC 96.9% | NCI-H460 lung 117% | HOP-92 NSCLC 102% | NCI-H522 lung 99.6% | A549/ATCC NSCLC 102% | 786-0 renal 94.3% | COLO 205 colon 115% | DU-145 prostate 113% | K-562 leukemia 104% | MALME-3M melanoma 108% | MDA-MB-231 breast 101% | SF-268 CNS 108% | SF-295 CNS 98.3% | SF-539 CNS 103% | UACC-257 melanoma 110%

COc1c(N2CC3CCCNC3C2)c(F)cc2c(=O)c(C(=O)N/N=C/c3ccc(N(C)C)cc3)cn(C3CC3)c12 (configuration not stated)
inactive: NCI-H23 lung 69.1% | NCI-H226 lung 98.5% | NCI-H322M lung 93.6% | HOP-62 NSCLC 91.9% | NCI-H460 lung 78.3% | HOP-92 NSCLC 69.5% | NCI-H522 lung 73% | A549/ATCC NSCLC 88.7% | 786-0 renal 37.7% | COLO 205 colon 104% | DU-145 prostate 73.6% | MALME-3M melanoma 92.9% | MDA-MB-231 breast 69.1% | SF-268 CNS 85.5% | SF-295 CNS 95% | UACC-257 melanoma 106%
active: K-562 leukemia -10% | SF-539 CNS -8.68%

O=C1Nc2ccccc2/C1=C/c1ccc(COCC2CO2)n1-c1ccc(O)cc1 (configuration not stated)
inactive: NCI-H23 lung 100% | NCI-H226 lung 109% | NCI-H322M lung 107% | HOP-62 NSCLC 105% | NCI-H460 lung 113% | HOP-92 NSCLC 124% | NCI-H522 lung 93.5% | A549/ATCC NSCLC 104% | 786-0 renal 103% | COLO 205 colon 116% | DU-145 prostate 111% | K-562 leukemia 107% | MALME-3M melanoma 62.9% | MDA-MB-231 breast 94.9% | SF-268 CNS 98.7% | SF-295 CNS 109% | SF-539 CNS 96.8% | UACC-257 melanoma 102%
